Shown are actives, neighbours in structure and some others; about 9.2% of the full set was active somewhere.
Rab9 prom act = qHTS Assay for Rab9 Promoter Activators; Potency, µM (top dose mostly 9.22 µM), hits mostly activators; Huh7 Rab9 promoter-luciferase reporter, luminescence, 24 h; hit rate 2.8% among 320,000; also: nearly all actives have a fitted effect of over 60% in size
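Huh7 reporter line, Rab9 promoter upstream of luciferase. Compound exposure 24 h at 37 °C in reduced-serum medium with 10% FBS. Read-out: luminescence.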
ELG1 genotox = qHTS screen for small molecules that induce genotoxicity in human embryonic kidney (HEK293T) cells expressing luciferase-tagged ELG1 | Potency, µM (titrated, usually from 46 µM), usual class: activators | hit rate 1.3% among 330,000 | HEK293T ELG1-luciferase reporter, luminescence, 16 h; also: nearly all actives have a fitted effect of over 60% in size
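Screening used a luciferase reporter fused to human ELG1 in HEK293T cells. Luminescence was read on a CCD plate imager after 16 hr exposure and 30 min ONE-Glo incubation.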
ELG1 repair inh = qHTS screen for small molecules that inhibit ELG1-dependent DNA repair in human embryonic kidney (HEK293T) cells expressing luciferase-tagged ELG1; hit rate 2.3% among 330,000; Potency, µM (titrated, usually from 46.1 µM), actives largely listed as inhibitors; HEK293T ELG1-luciferase reporter, luminescence, 16 h; DNA damage induced by 5-fluorouridine; also: nearly all actives have a fitted effect of over 55% in size
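Cells (2,000 per well) received 5-fluorouridine plus test compound or DMSO and were incubated 16 hr at 37 °C, 5% CO2. Luciferase activity was read by luminescence 30 min after ONE-Glo addition; signal suppression marked inhibition of damage-induced ELG1 function.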
FLuc modulator = qHTS profiling assay for firefly luciferase inhibitor/activator using purifed enzyme and Km concentrations of substrates (counterscreen for miR-21 project); purified FLuc, Km substrates, luminescence inhibition; Potency, µM (titrated, usually from 57.5 µM), usual class: inhibitors; hit rate 6.9% among 360,000; AID 588342, 2011; also: nearly all actives have a fitted effect of over 55% in size
Target sequence (P08659 whole entry, looked up): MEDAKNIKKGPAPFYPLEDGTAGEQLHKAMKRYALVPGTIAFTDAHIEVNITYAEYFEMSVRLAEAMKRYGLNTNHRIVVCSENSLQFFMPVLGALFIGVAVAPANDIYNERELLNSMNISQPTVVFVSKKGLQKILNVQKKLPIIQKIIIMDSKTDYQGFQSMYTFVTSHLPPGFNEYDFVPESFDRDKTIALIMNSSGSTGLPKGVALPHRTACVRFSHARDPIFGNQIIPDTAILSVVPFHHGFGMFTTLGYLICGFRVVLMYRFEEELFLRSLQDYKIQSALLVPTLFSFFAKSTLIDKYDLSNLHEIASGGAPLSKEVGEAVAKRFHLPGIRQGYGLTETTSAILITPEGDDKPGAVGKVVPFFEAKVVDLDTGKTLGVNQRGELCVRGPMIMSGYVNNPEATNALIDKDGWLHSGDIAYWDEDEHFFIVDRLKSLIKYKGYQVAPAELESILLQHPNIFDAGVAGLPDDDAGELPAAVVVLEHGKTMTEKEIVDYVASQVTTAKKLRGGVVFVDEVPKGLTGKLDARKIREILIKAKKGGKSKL
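Biochemical qHTS of compounds, final roughly 60 µM downward over six points, against 10 nM purified firefly luciferase using Km concentrations of substrates (10 uM D-luciferin, 10 uM ATP) in Tris acetate pH 7.5 buffer; luminescence output.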
NPC1 prom act = qHTS Assay for NPC1 Promoter Activators. Huh7 NPC1 promoter luciferase reporter, 24 h. AID 485313, 2010. hit rate 2.4% among 320,000. Potency, µM (series often up to 9.22 µM), actives largely listed as activators; also: nearly all actives have a fitted effect of over 60% in size
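Stably transfected Huh7 (NPC1 promoter→luciferase), 1500 cells/well in Opti-MEM + 10% FBS, 2 h settle, then compound 24 h at 37 °C. Luminescence after 10 min with Amplite reagent.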
SMN2 splice up = qHTS Assay for Enhancers of SMN2 Splice Variant Expression; HEK293 SMN2-luciferase splicing reporter, luminescence, 30-36 h; Potency, µM (series often up to 46.1 µM), actives largely listed as activators; hit rate 2.8% among 210,000; AID 1458, 2008; also: nearly all actives have a fitted effect of over 55% in size
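HEK293 cells carry an SMN2 minigene-luciferase reporter in which exon 7 inclusion puts luciferase in frame. Cells were seeded at 2000 cells/well, attached for 10-12 hours, then exposed to compounds for 30-36 hours at 37C before ONE-Glo luminescence.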
A number is an active result; . = inactive; ? = inconclusive; / = no result shown; [ ] = another dose, or the depositor's remark. Calls follow the shape of the dose curve; as a rule, active = well fitted curve in the direction sought with a large enough effect; inconclusive = small, poorly fitted or top-dose-only effect, or another doubt; inactive = no such curve, though single readings can be large; an effect the other way counts as inactive or inconclusive.

SMILES | Rab9 prom act | ELG1 genotox | ELG1 repair inh | FLuc modulator | NPC1 prom act | SMN2 splice up
COc1ccc(-c2c[n+](CC(=O)c3ccccc3)c3n2CCCCC3)cc1 | . | . | 15µM | . | . | /
Cc1ccc2[nH]c(-c3cccc(F)c3)cc(=O)c2c1 | . | 15µM | ? | 13µM | . | .
CCOc1ccccc1NC(=O)CSc1nc2cc(OC)c(OC)cc2c2nc(CCn3c(C)nc4ccccc43)nn12 | / | / | / | . | / | .
O=C(CC(c1ccco1)S(=O)(=O)c1ccccc1)c1ccccc1 (centres undefined) | . | . | . | 21µM | . | /
COc1ccc2sc(-c3ccc(S(C)(=O)=O)cc3)c(C(=O)NCCCN3CCCC3=O)c2c1 | / | . | 16.4µM | / | / | /
O=C(CNS(=O)(=O)c1ccc(Cl)cc1)N1CCN(c2ccc(F)cc2)CC1 | / | . | 23.1µM | / | / | /
Clc1cccc(-c2nc(NCCCN3CCOCC3)c3ccccc3n2)c1 | . | . | ? | . | . | .
O=C(NCCc1ccccc1)c1cnc2ccccn2c1=O | 0.562µM | . | ? | 10.7µM | 0.891µM | 3.98µM
CCSc1nc(-c2cccc(Cl)c2)nc2c1Cc1c(CO)cnc(C)c1O2 | / | / | / | . | / | /
CC(C)CN(CCNC(=O)CCN1N=C(c2ccccc2)CCC1=O)CC(C)C | / | / | / | . | / | /
O=C(O)c1ccc(Cl)cc1Cl | / | / | / | / | / | .
Cc1ccc(N(C)C(=O)c2noc3c2CCCCC3)cc1C | / | / | / | . | / | /
COc1ccc(C2C=C(c3ccccc3)Nc3nnnn32)cc1 (centres undefined) | ? | . | ? | . | 4µM | .
O=C(N/N=C\c1ccc(F)cc1)c1ccc(Cn2cc(Br)c([N+](=O)[O-])n2)o1 | . | . | ? | 21µM | . | .
COCc1cc(C)nc(N/N=C/c2ccc(-c3ccc(Cl)cc3[N+](=O)[O-])o2)c1C#N | 4µM | . | . | . | . | .
O=C(C#Cc1ccccc1)c1ccco1 | . | . | ? | 15µM | . | /
COc1ccc(CC(C(=O)Nc2ccc(OC)cc2)c2nn[nH]n2)cc1 (centres undefined) | . | . | . | . | . | /
O=C(Cc1ccccc1)Nc1ccccc1Oc1ccccc1 | . | . | . | . | . | .
Cc1cccc(C(=O)NNC(=O)c2csc(N3CCOCC3)n2)c1C | . | . | ? | . | . | /
CC(=O)NNC(=O)c1sc(=S)n2c1[nH]c(=O)c1sccc12 | . | . | ? | 19µM | . | .
N#Cc1ccsc1NC(=O)c1cccc([N+](=O)[O-])c1 | . | . | 5.8µM | . | . | .
O=C(NC1=NCCS1)C12CC3CC(C1)CC(C(=O)NC1=NCCS1)(C3)C2 | . | . | 23.1µM | . | . | .
CC(=O)Nc1cccc(NC(=O)C(=O)c2cn(CC(=O)N3CCCCC3)c3ccccc23)c1 | ? | . | . | 8.49µM | . | .
Cc1cc(C2=NNC(=NC3CC3)SC2)c(C)n1-c1ccccc1 | . | . | 4.6µM | 0.076µM | . | .
CC1=NN(C(N)=S)C(=O)C1N=Nc1cccc(Cl)c1 (centres undefined) | ? | ? | ? | 16.9µM | ? | /
SMILES | Rab9 prom act | ELG1 genotox | ELG1 repair inh | FLuc modulator | NPC1 prom act | SMN2 splice up
Cc1cccc(-c2nc3ccccc3n2Cc2ccccc2)c1 | / | / | / | ? | / | .
CCCNC(=O)C(Cc1cccc(Cl)c1)NC(=O)c1ccccc1 (centres undefined) | . | . | . | . | . | /
COc1ccccc1CN1CC(C(=O)NCCc2ncccc2C)CCC1=O (centres undefined) | . | . | . | . | . | /
COC(=O)c1ccc2c(c1O)C(=O)c1ccccc1C2=O | . | ? | ? | 8.5µM | . | .
CC(C)(C)/C(O)=C/c1nc2ccccc2[nH]c1=O | . | . | . | . | . | .
COc1cccc(C(=O)Nc2nnc(Cc3ccc(OC)c(OC)c3)s2)c1 | . | . | . | . | . | /
CC(=O)c1sc(NC(=O)c2cccnc2Cl)nc1C | . | . | . | ? | . | /
C[C@H]1COC(=O)CC/C=C\C[C@H](CC(=O)N(CCO)Cc2ccccc2)C(=O)N1 | / | . | . | / | / | /
O=C(OCc1nc2ccccc2s1)c1cnccn1 | . | ? | ? | 10.7µM | . | .
Cc1ccc(CNC(=O)CCCn2nc(C)n3c(cc4sccc43)c2=O)cc1 | / | / | / | . | / | .
CCCOc1ccc(OC(=O)c2ccc(Br)o2)cc1 | . | . | . | 9.53µM | . | .
COc1ccc2cc(-c3cc(C(=O)O)c4ccccc4n3)ccc2c1 | ? | ? | ? | 0.0675µM | 0.112µM | ?
CCC(C)NCC(=O)Nc1cc(S(=O)(=O)N(CC)c2ccccc2)ccc1Cl (centres undefined) | . | . | . | . | . | .
COCCn1c(=NC(=O)c2cc(-c3cccs3)nc3ccccc23)sc2cc(S(N)(=O)=O)ccc21 | . | . | 6.5µM | . | . | .
COc1ccc(C2CC(=O)N(CC(=O)Nc3ccc(C(C)=O)cc3)c3ccccc3S2)cc1OC (centres undefined) | / | / | / | . | / | .
O=C(/C=C/c1ccc(Br)cc1)c1ccc(NC(=O)c2ccco2)cc1 | . | . | ? | ? | . | .
O=C(COc1ccc(Cl)cc1)NNC(=O)CSc1nncs1 | . | . | . | . | . | .
COc1cc(C=O)ccc1OCCOc1ccccc1[N+](=O)[O-] | . | . | ? | 21.3µM | . | .
Cc1ccccc1CSCC(=O)Nc1ccccc1F | . | . | ? | ? | . | /
O=c1[nH]nc(-c2ccc(F)cc2)cc1-c1ccccc1 | . | . | . | . | . | /
CCOc1ccc(CNC(=O)c2cnc3c(C)cccn3c2=O)cc1 | / | / | / | . | / | /
CC(=O)Nc1sc(-c2ccccc2)nc1-c1ccccc1 | . | . | ? | . | . | .
N#Cc1ccsc1NC(=O)COc1ccc(-c2nnco2)cc1 | ? | ? | ? | 15µM | ? | ?
O=C(O)C(Cc1cccs1)C(=O)O | / | / | / | / | / | .[9.22 µM]
Brc1ccc(-c2nnc(SCCC3OCCCO3)o2)cc1 | . | . | ? | 15.1µM | . | .
CCCCCc1ccc(OCCC[n+]2ccccc2)c(CCCCC)c1 | . | . | ? | . | . | /
Cc1onc(-c2ccccc2Cl)c1C(=O)NCc1nc(-c2ccc(C(F)(F)F)cc2)no1 | . | . | 14.6µM | . | . | /
O=C(O)c1ccc(N2CCS(=O)(=O)CC2)cc1 | . | . | . | . | . | .
COc1ccc(Nc2nc(Cl)nc(N3CCN(c4ccc(OC)cc4)CC3)n2)cc1 | . | . | . | . | . | /
